Several values for one entry are separate records, joined by “and”; a condition that tells them apart may be missing. Equal values may be shown once. Results filed as inconclusive are left out. Where a structure was tested more than once in an assay, its records may differ in their call. Activity calls are given as the source filed them. The call rests on the fitted dose curve; in most records, active means well fitted curve in the direction sought with a large enough effect in the repeat runs; inconclusive means weak or mixed curves; inactive means no such curve, though single readings can be large; an effect the other way counts as inactive or inconclusive.
Columns and labels:
[1] = Human pregnane X receptor (PXR) small molecule agonists, qHTS cell viability counter screen (AID 1346977); further: nearly all actives have a fitted effect of over 50% in size
Procedure, shortened: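 Same-well viability read: CellTiter-Fluor added after 23 hr compound exposure, fluorescence measured 1 hr later. Cells were PXR-Luc HepG2 seeded at 2,000/well in 5% charcoal-stripped FBS medium, rested 5 hr before dosing at 37 C.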

[2] = Caspase-3/7 induction in HepG2 cells by small molecules, qHTS assay (AID 1346978); further: nearly all actives have a fitted effect of over 15% in size
Procedure, shortened: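 Caspase-3/7 induction was measured by Caspase-Glo 3/7 luminescence (30 min, room temperature) after a 17 hr compound exposure of wild-type HepG2 cells seeded at 2,000 per well and pre-incubated 5 hr.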

[3] = Caspase-3/7 induction in CHO-K1 cells by small molecules, qHTS cell viability counter screen (AID 1346979); further: nearly all actives have a fitted effect of over 35% in size; further: potency means the concentration at half of the fitted maximal effect
Procedure, shortened: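 Cytotoxicity counter screen: CellTiter-Fluor added to compound-treated wild-type CHO-K1 cells at 16 h (37C, 5% CO2), fluorescence measured 1 h later; same wells as caspase-3/7 measurement.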

[4] = Caspase-3/7 induction in CHO-K1 cells by small molecules, qHTS assay (AID 1346980); further: nearly all actives have a fitted effect of over 15% in size
Procedure, shortened: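 Luminescent Caspase-Glo 3/7 read (30min, room temperature) quantified apoptosis induction. Cells were wild-type CHO-K1, treated with compound for 17hr at 37 C and 5% CO2.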

[5] = Caspase-3/7 induction in HepG2 cells by small molecules, qHTS cell viability counter screen (AID 1346981); further: series mostly up to about 92 µM; nearly all actives have a fitted effect of over 30% in size
Procedure, shortened: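 The parent HepG2 line is plated at 2,000 cells per well and rested 5 hr before compound pinning from DMSO stocks. Following a 16-hr treatment at 37 C, a fluorogenic live-cell substrate (CellTiter-Fluor) reports viability after 1 hr.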

[6] = molecular target: Cytochrome P450 2D6 (Homo sapiens) (UniProt P10635); experiment: Cytochrome P450 Family 2 Subfamily D Member 6 (CYP2D6) small molecule antagonists: luciferase reporter qHTS assay (AID 1671196); further: nearly all actives have a fitted effect of over 50% in size; further: potency means the concentration at half of the fitted maximal effect
Procedure, shortened: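 Quantitative HTS of Tox21 chemicals against CYP2D6 using a luminescent proluciferin substrate. After NADPH addition, 1 h room-temperature reaction; luminescence recorded 20 min post detection reagent.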

[7] = molecular target: Cytochrome P450 2C19 (Homo sapiens) (UniProt P33261); experiment: Cytochrome P450 Family 2 Subfamily C Member 19 (CYP2C19) small molecule antagonists: luciferase reporter qHTS assay (AID 1671197); further: nearly all actives have a fitted effect of over 65% in size; further: potency means the concentration at half of the fitted maximal effect
Procedure, shortened: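 Relative luminescence units recorded 20 min after the detection reagent stopped a 1 h, 37C CYP2C19 reaction on proluciferin substrate, which was started by NADPH regeneration following 10 min room-temperature compound preincubation; ketoconazole positive control.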

[8] = molecular target: Cytochrome P450 2C9 (Homo sapiens) (UniProt P11712); experiment: Cytochrome P450 Family 2 Subfamily C Member 9 (CYP2C9) small molecule antagonists: luciferase reporter qHTS assay (AID 1671198); further: nearly all actives have a fitted effect of over 50% in size; further: potency means the concentration at half of the fitted maximal effect
Procedure, shortened: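 Enzyme-substrate mix preincubated with compound 10 min at room temperature; reaction started with NADPH regeneration solution, 1 h 37C. Luminescent luciferin product read after 20 min detection reagent.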

[9] = molecular target: Cytochrome P450 1A2 (Homo sapiens) (UniProt P05177); experiment: Cytochrome P450 Family 1 Subfamily A Member 2 (CYP1A2) small molecule antagonists: luciferase reporter qHTS assay (AID 1671199); further: nearly all actives have a fitted effect of over 50% in size; further: potency means the concentration at half of the fitted maximal effect
Procedure, shortened: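 Quantitative high-throughput format using the P450-Glo CYP1A2 system. Reaction initiated by NADPH regeneration solution, 1 h at room temperature, then stopped with detection reagent; luminescence measured 20 min later.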

[10] = molecular target: Voltage-gated inwardly rectifying potassium channel KCNH2 (Homo sapiens) (UniProt Q12809); experiment: Human Ether-a-go-go-Related Gene (hERG) channel small molecule antagonists: fluorescence cell-based qHTS assay (AID 1671200)
Procedure, shortened: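 Thallium flux as potassium surrogate: FluxOR II dye loaded 1 h at room temperature into hERG-expressing U2OS cells, then stimulus buffer added after 10 min. Kinetic 480 nm excitation/540 nm emission read, 2 min.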

[11] = molecular target: Cytochrome P450 3A4 (Homo sapiens) (UniProt P08684); experiment: Cytochrome P450 Family 3 Subfamily A Member 4 (CYP3A4) small molecule antagonists: luciferase reporter qHTS assay (AID 1671201); further: nearly all actives have a fitted effect of over 50% in size; further: potency means the concentration at half of the fitted maximal effect
Procedure, shortened: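 Recombinant human CYP3A4 converts a proluciferin substrate to luciferin over 1 h at room temperature after NADPH regeneration solution is added (compound preincubated 10 min); detection reagent stops reaction, luminescence read 20 min later as relative units.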

[12] = molecular target: Nuclear receptor subfamily 1 group I member 2 (Homo sapiens) (UniProt O75469); experiment: Human pregnane X receptor (PXR) small molecule agonists, qHTS assay (AID 1346982); further: nearly all actives have a fitted effect of over 35% in size
Procedure, shortened: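 After plating in 5% charcoal-stripped FBS and a 5 hr rest, PXR-Luc HepG2 cells received compounds in DMSO. Following 24 hr at 37 C, ONE-Glo was added and light output read.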

[13] = molecular target: Nuclear receptor subfamily 1 group I member 2 (Rattus norvegicus) (UniProt Q9R1A7); experiment: Rat pregnane X receptor (rPXR) activation by small molecules, qHTS assay (AID 1346983); details: rPXR luciferase reporter cells, One-Glo luminescence, 24 h; stronger effect = higher value; further: nearly all actives have a fitted effect of over 20% in size
Procedure, shortened: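 Luminescent readout (One-Glo luciferase, 30 min room temperature) followed 24 hr compound treatment at 37 C of rPXR cells plated 2,000 per well and preincubated 5hr; qHTS format with compounds delivered in DMSO.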
On the % scale 0 is the no-effect control and ±100 the full control effect.

Cytochrome P450 2D6 (Homo sapiens), sequence (P10635 whole entry, looked up): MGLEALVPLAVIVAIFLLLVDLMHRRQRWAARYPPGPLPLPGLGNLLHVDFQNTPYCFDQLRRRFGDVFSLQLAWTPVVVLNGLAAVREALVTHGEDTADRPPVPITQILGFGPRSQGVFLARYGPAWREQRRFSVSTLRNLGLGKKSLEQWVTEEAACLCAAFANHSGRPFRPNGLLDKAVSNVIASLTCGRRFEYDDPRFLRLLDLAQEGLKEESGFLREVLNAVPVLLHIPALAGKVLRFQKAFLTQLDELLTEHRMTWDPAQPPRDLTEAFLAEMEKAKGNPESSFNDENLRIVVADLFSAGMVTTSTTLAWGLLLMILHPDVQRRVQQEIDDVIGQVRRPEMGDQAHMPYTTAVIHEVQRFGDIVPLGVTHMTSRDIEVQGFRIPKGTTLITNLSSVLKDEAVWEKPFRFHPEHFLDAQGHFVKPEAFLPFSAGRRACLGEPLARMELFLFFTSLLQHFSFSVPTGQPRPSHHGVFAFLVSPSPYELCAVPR
Cytochrome P450 3A4 (Homo sapiens), sequence (P08684 whole entry, looked up): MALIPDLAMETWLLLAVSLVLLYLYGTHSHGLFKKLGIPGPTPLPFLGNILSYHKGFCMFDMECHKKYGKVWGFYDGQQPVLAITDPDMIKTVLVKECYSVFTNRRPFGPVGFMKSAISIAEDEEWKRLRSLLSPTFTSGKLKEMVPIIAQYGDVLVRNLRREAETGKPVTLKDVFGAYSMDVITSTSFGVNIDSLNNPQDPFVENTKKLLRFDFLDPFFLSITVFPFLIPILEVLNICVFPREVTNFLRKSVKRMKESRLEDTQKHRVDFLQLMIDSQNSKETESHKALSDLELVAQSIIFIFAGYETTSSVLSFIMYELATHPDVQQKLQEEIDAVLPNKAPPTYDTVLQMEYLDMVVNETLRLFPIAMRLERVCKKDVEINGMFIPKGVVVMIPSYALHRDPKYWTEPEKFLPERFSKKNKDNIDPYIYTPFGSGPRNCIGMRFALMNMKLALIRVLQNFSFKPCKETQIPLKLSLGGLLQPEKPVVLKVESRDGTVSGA
Voltage-gated inwardly rectifying potassium channel KCNH2 (Homo sapiens), sequence (Q12809 whole entry, looked up): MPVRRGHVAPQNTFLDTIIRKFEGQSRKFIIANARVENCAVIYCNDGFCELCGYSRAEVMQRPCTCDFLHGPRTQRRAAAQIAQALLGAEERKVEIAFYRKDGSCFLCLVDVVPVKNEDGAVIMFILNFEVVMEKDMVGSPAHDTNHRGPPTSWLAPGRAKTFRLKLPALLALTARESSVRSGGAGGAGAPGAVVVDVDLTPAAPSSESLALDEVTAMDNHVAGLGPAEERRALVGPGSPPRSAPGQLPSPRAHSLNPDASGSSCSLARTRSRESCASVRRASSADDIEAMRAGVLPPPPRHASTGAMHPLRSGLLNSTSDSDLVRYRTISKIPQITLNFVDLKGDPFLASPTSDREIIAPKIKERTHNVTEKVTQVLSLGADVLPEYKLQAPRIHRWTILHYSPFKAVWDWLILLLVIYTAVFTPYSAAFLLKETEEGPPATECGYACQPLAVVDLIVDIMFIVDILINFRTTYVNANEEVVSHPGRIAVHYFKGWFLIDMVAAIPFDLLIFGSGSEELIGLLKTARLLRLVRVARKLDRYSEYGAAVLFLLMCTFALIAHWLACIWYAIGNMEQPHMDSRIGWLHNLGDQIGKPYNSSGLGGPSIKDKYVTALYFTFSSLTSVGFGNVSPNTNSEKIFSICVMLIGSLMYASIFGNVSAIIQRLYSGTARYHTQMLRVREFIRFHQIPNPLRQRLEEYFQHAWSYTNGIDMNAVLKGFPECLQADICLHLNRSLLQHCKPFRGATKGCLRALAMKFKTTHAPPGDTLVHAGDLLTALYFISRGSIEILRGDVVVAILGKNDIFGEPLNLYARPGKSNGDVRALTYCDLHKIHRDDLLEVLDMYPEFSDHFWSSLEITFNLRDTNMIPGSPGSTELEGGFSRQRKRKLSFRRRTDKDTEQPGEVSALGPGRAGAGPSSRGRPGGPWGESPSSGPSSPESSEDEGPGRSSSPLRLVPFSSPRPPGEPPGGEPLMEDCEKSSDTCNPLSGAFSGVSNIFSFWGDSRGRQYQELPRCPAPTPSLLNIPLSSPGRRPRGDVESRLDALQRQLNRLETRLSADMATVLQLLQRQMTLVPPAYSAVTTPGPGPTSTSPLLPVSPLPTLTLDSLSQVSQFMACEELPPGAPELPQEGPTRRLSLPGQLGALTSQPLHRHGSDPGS
Cytochrome P450 2C19 (Homo sapiens), sequence (P33261 whole entry, looked up): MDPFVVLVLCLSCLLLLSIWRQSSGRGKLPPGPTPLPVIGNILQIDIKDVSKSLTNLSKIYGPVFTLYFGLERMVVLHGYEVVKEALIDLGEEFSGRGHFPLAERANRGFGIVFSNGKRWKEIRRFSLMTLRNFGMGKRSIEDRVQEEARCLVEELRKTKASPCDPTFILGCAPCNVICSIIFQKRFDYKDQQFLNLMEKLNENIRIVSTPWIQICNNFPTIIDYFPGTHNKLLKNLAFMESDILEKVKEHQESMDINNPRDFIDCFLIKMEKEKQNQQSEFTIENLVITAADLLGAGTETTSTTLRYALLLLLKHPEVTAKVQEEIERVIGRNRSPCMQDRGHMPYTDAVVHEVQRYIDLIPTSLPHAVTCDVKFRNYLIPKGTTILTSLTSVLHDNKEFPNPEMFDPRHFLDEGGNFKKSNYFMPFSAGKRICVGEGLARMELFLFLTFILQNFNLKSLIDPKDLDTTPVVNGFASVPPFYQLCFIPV
Cytochrome P450 1A2 (Homo sapiens), sequence (P05177 whole entry, looked up): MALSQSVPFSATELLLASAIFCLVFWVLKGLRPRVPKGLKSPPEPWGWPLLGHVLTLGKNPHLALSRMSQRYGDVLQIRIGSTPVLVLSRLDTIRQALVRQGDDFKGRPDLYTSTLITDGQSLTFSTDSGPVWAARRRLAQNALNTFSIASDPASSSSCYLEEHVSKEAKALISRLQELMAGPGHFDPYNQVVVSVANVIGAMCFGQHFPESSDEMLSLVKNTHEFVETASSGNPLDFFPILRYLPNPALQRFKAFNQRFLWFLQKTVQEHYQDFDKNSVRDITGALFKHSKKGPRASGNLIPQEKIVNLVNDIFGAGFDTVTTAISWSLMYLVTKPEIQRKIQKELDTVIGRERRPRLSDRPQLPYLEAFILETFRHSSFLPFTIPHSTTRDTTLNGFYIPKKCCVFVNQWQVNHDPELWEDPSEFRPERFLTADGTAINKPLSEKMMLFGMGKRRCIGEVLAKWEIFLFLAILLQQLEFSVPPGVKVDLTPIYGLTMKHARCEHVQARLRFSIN
Cytochrome P450 2C9 (Homo sapiens), sequence (P11712 whole entry, looked up): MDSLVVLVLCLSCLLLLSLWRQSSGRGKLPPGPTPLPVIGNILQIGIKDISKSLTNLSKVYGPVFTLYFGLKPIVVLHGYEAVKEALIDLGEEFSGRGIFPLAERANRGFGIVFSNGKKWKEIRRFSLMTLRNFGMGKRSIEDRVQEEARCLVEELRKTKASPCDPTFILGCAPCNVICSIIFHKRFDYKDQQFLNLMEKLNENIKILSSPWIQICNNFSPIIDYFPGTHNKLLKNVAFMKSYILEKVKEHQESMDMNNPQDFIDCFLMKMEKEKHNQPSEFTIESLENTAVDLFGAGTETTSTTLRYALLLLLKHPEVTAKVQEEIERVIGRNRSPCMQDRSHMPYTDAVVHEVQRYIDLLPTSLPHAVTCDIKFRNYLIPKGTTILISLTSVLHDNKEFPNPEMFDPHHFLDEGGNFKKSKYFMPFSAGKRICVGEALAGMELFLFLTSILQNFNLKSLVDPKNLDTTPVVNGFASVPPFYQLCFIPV
Nuclear receptor subfamily 1 group I member 2 (Homo sapiens), sequence (O75469 whole entry, looked up): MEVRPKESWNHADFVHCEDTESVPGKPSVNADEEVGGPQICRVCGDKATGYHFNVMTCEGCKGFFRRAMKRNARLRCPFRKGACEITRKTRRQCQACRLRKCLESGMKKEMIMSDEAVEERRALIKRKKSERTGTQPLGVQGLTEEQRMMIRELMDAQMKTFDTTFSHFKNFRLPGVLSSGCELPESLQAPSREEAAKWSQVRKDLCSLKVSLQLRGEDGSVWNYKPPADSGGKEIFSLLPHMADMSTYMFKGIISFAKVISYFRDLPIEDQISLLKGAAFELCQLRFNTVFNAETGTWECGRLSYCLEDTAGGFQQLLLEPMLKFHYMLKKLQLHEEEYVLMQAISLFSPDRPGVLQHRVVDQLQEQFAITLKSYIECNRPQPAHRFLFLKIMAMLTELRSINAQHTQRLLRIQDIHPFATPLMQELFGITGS
Nuclear receptor subfamily 1 group I member 2 (Rattus norvegicus), sequence (Q9R1A7 whole entry, looked up): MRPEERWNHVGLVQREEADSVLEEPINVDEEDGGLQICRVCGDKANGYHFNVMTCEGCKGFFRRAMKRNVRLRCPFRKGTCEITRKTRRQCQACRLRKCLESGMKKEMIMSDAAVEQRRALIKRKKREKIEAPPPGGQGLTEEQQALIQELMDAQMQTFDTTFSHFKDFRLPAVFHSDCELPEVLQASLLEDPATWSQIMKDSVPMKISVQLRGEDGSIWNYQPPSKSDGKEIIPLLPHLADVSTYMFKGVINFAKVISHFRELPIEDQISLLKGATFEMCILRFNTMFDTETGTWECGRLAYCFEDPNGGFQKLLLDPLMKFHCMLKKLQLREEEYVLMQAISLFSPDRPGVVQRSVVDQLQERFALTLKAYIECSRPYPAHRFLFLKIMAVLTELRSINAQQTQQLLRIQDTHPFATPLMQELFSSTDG

CCOC(=O)CC(=O)OCC
inactive: Potency [1] | Potency [2] | Potency [3] | Potency [4] | Potency [5] | Potency [6] | Potency [7] | Potency [8] | Potency [9] | Potency [10] | Potency [11]

Cc1cccc(C)c1[N+](=O)[O-]
inactive: Potency [1] | Potency [2] | Potency [3] | Potency [4] | Potency [5] | Potency [6] | Potency [7] | Potency [8] | Potency [10] | Potency [11]

N#CCC(=O)O
inactive: Potency [1] | Potency [2] | Potency [3] | Potency [4] | Potency [5] | Potency [6] | Potency [7] | Potency [8] | Potency [9] | Potency [10] | Potency [11]

COc1cc(NC(=O)CC(C)=O)c(OC)cc1Cl
inactive: Potency [1] | Potency [2] | Potency [3] | Potency [4] | Potency [5] | Potency [10]
active: Potency [6] 79.6 µM | Potency [8] 40.1 µM and 39.9 µM | Potency [9] 3.57 µM and 5.64 µM | Potency [11] 14.2 µM and 15.9 µM

CCCCCCC(=O)O
inactive: Potency [1] | Potency [2] | Potency [3] | Potency [4] | Potency [5] | Potency [6] | Potency [7] | Potency [8] | Potency [9] | Potency [10] | Potency [11]

Cc1ccccc1Cl
inactive: Potency [1] | Potency [2] | Potency [3] | Potency [4] | Potency [5] | Potency [6] | Potency [7] | Potency [9] | Potency [10] | Potency [11]

Cc1ccncc1
inactive: Potency [1] | Potency [2] | Potency [3] | Potency [4] | Potency [5] | Potency [6] | Potency [7] | Potency [8] | Potency [9] | Potency [10] | Potency [11]

CC(C)(CO)CO
inactive: Potency [1] | Potency [2] | Potency [3] | Potency [4] | Potency [5] | Potency [6] | Potency [7] | Potency [8] | Potency [10] | Potency [11]

O=C(Cl)c1ccc(C(=O)Cl)cc1
inactive and 63.3 µM (active): Potency [9]
inactive: Potency [1] | Potency [2] | Potency [3] | Potency [4] | Potency [5] | Potency [6] | Potency [8] | Potency [10] | Potency [11]

COC(=O)OC
inactive: Potency [1] | Potency [2] | Potency [3] | Potency [4] | Potency [5] | Potency [6] | Potency [7] | Potency [8] | Potency [10] | Potency [11]

CC(=O)c1nccs1
32.8 µM (active) and inactive: Potency [8]
26.1 µM (active) and inactive: Potency [7]
inactive: Potency [1] | Potency [2] | Potency [3] | Potency [4] | Potency [5] | Potency [6] | Potency [10] | Potency [11]

O=C(O)Cc1c[nH]c2ccccc12
inactive: Potency [1] | Potency [2] | Potency [3] | Potency [4] | Potency [5] | Potency [6] | Potency [9] | Potency [10] | Potency [11]
17.8 µM (active) and inactive: Potency [7]
31.7 µM (active) and inactive: Potency [8]

COC(=O)CCCCC(=O)OC
inactive: Potency [1] | Potency [2] | Potency [3] | Potency [4] | Potency [5] | Potency [6] | Potency [7] | Potency [8] | Potency [9] | Potency [10] | Potency [11]

CCOC(=O)c1ccc(O)cc1
inactive: Potency [1] | Potency [2] | Potency [3] | Potency [5] | Potency [12] | max activation [13] -2.61% | Potency [10]

CCN(CC)CCNC(=O)c1ccc(N)cc1
inactive: Potency [1] | Potency [2] | Potency [3] | Potency [4] | Potency [5] | Potency [10]

CC(C=O)Cc1ccc(C(C)(C)C)cc1 (stereo not drawn)
inactive: Potency [1] | Potency [2] | Potency [3] | Potency [5] | Potency [12] | Potency [6] | Potency [7] | Potency [9] | Potency [10] | Potency [11]
active: Potency [8] 56.4 µM

NC(=O)c1ncn([C@@H]2O[C@H](CO)[C@@H](O)[C@H]2O)n1
inactive: Potency [1] | Potency [2] | Potency [3] | Potency [4] | Potency [5] | Potency [6] | Potency [10] | Potency [11]

OCCOCCOCCOCCOCCO
inactive: Potency [1] | Potency [2] | Potency [4] | Potency [5] | Potency [10]
15.7 µM (active) and inactive: Potency [3]

Nc1cccc(C(F)(F)F)c1
inactive: Potency [1] | Potency [2] | Potency [3] | Potency [4] | Potency [5] | Potency [6] | Potency [8] | Potency [10] | Potency [11]

COc1c2ccoc2cc2oc(=O)ccc12
inactive: Potency [1] | Potency [2] | Potency [3] | Potency [4] | Potency [5] | Potency [10]
4.08 µM (active) and inactive: Potency [6]
active: Potency [8] 2.89 µM and 2.52 µM | Potency [9] 364 nM and 283 nM | Potency [11] 6.47 µM and 10 µM

O=C1O[C@H]([C@H](O)CO)C(O)=C1O
inactive: Potency [1] | Potency [2] | Potency [3] | Potency [4] | Potency [5] | Potency [6] | Potency [8] | Potency [9] | Potency [10] | Potency [11]

Cc1ccc(Cl)cc1
33.5 µM (active) and inactive: Potency [6]
inactive: Potency [1] | Potency [2] | Potency [3] | Potency [4] | Potency [5] | Potency [10] | Potency [11]
active: Potency [8] 63.3 µM

C[Si](C)(C)N[Si](C)(C)C
inactive: Potency [1] | Potency [2] | Potency [3] | Potency [4] | Potency [5] | Potency [6] | Potency [7] | Potency [8] | Potency [9] | Potency [10] | Potency [11]

From PubChem BioAssay (Tox21)
